About 83,000 compounds went through this panel and 20% of them were active in at least one assay; those are over-represented in the sample as a whole.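 Cells were grown in 96-well plates and exposed to the test compound at a single concentration for 48 hours; results are reported as percent growth, with values below 10 considered active.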 Unmarked numbers belong to inactive results. Activity calls are given as the source filed them.
Each molecule was assayed on NCI/ADR-RES ovarian (assay: NCI-60 one-dose screen, 48 h (100 = growth as untreated, 0 = no growth, -100 = all killed)). Conditions: 10 µM unless noted.

Structure (SMILES)	growth
Cc1ccc(NC(=O)c2ccc(CN3CCN(C)CC3)c(C(F)(F)F)c2)cc1Oc1ccc(-c2[nH]nc3ncnc(N)c23)cc1	52%
COc1ccc([C@H]2c3[nH]c4ccccc4c3C[C@@H]3C(=O)N(C4CCN(Cc5ccccc5)CC4)CC(=O)N23)c(OC)c1	68.3%
IP(CCCSc1n(Cc2ccc3ccccc3c2)c(-c2ccccc2)c(-c2ccccc2)[n+]1Cc1ccc2ccccc2c1)(c1ccccc1)(c1ccccc1)c1ccccc1	94.1%
O=C1NC(=O)c2c1c1c3ccccc3ccc1c1[nH]c3ccccc3c21	0.105% (active)
COc1cc(/C=N/n2cnc3oc(-c4ccccc4)cc3c2=N)cc(CN2CCN(C)CC2)c1O	98.7%
COC1=C(c2ccccc2)C(=O)C(OC)=C(c2ccccc2)C1=O	102%
Cc1ccc(-c2csc(N/N=C/c3nc4ccccc4n3C3CC3)n2)cc1	72.9%
CC(C)=CCc1c(O)c(CC=C(C)C)c2c(c1O)C(=O)C1=C[C@@H]3C[C@H]4C(C)(C)O[C@@](C/C=C(\C)C(=O)O)(C3=O)[C@@]14O2	10.7%
CN1CCN(c2nc(-c3csc(-c4ccncc4)n3)cc3ccccc23)CC1	68%
CN1C(=O)N(C)C2C1NN=c1s/c(=C\c3ccccn3)c(=O)n12 (stereo not drawn)	96.7%
CC(C)SC1=NC(=C(C(=N1)NC2=ClC=CC=C2)C#N)C3=CC=CC=C3	52.7%
CC(=O)NC(C)(C)C(=O)N[C@@H](C)C(=O)NC(C)(C)C(=O)N[C@@H](C)C(=O)NC(C)(C)C(=O)N[C@@H](C)C(=O)N[C@@H](CCC(N)=O)C(=O)NC(C)(C)C(=O)N[C@H](C(=O)NC(C)(C)C(=O)NCC(=O)N[C@@H](CC(C)C)C(=O)NC(C)(C)C(=O)N1CCC[C@H]1C(=O)N[C@H](C(=O)NC(C)(C)C(=O)NC(C)(C)C(=O)N[C@@H](CCC(N)=O)C(=O)N[C@@H](CCC(N)=O)C(=O)N[C@H](CO)CC1CCCCC1)C(C)C)C(C)C	96.9% [5 µM]
Clc1ccc(-c2csc(N/N=C/c3nc4ccccc4n3C3CC3)n2)cc1	102%
O=C(NCCCNc1cc(-c2cn(-c3ccccc3)nc2-c2cccc(O)c2)ccn1)Nc1cc(C(F)(F)F)cc(C(F)(F)F)c1	69.7%
COc1ccc(-c2ccc3c4c(cccc24)C(=O)N(N2C(=O)c4cccc5cccc(c45)C2=O)C3=O)cc1	98.2%
Cc1cc(C(=O)Nc2ccc(SC#N)cc2)c(C)o1	100%
Oc1ccc(CSc2nnc(-c3cnccn3)o2)c2cccnc12	33%
O=C(O)c1ccc(-n2cc(CNc3ccc(Cl)cc3)c(-c3ccc(F)cc3)n2)cc1	102%
Cc1cn(-c2cc(NC(=O)c3cncc(C#Cc4cnc5ccc(OCCCS(C)(=O)=O)nn45)c3)cc(C(F)(F)F)c2)cn1	89.6%

Structure (SMILES)	growth
N/C(=N\OC(=O)CSc1nc2ccccc2s1)c1ccc2ccccc2c1	104%
Nc1nc(-c2cccc([N+](=O)[O-])c2)c(N=Nc2cccc(Cl)c2)s1	38.9%
CC[C@@](C)(NC(=O)C(C)(C)NC(=O)[C@@H](NC(=O)[C@@H]1CCCN1C(=O)C(C)(C)NC(=O)[C@H](CC(C)C)NC(=O)CNC(=O)C(C)(C)NC(=O)[C@@H](NC(=O)C(C)(C)NC(=O)[C@H](CCC(N)=O)NC(=O)[C@H](C)NC(=O)C(C)(C)NC(=O)[C@H](C)NC(=O)C(C)(C)NC(=O)[C@@H]1CCCN1C(=O)C(C)(C)NC(C)=O)C(C)C)C(C)C)C(=O)N[C@@H](CCC(N)=O)C(=O)N[C@@H](CCC(N)=O)C(=O)N[C@H](CO)Cc1ccccc1	100% [4.25 µM]
COc1ccc(-c2nn(-c3ccccc3)cc2/C=C/C(=O)c2ccc(NC(=O)CCCCCCC(=O)NO)cc2)cc1	97.8%
Nc1ccc(-c2nnc(SCc3ccc(O)c4ncccc34)o2)cc1	-9.89% (active)
O=C1Nc2ccc(Cl)cc2/C1=C/c1ccc(OCc2ccc(Br)cc2F)cc1	98.2%
C=C1C(=O)O[C@@H]2/C=C(/C)C3=CC(=O)[C@@](C)(C[C@H](OC(=O)/C(C)=C\C)[C@@H]12)O3	17.4%
O=C(CCCCCCN1CC(=O)N2[C@@H](c3cccc(Cl)c3)c3[nH]c4ccccc4c3C[C@H]2C1=O)NO	94.3%
CS(=O)(=O)c1ccc(-c2nn(-c3ccccc3)cc2/C=N/NC(=O)c2ccncc2)cc1	94.7%
CC(C)=CCc1c2c(c(O)c3c1O[C@]14C(=C[C@@H]5C[C@H]1C(C)(C)O[C@@]4(C/C=C(/C)C(=O)O)C5=O)C3=O)CC(O)C(C)(C)O2 (stereo partly drawn)	18%
C=C(C)C(=O)O[C@H]1C[C@@]2(C)OC(=CC2=O)/C(CO)=C\[C@H]2OC(=O)C(=C)[C@H]12	11.6%
COc1ccc(-c2nnc(SCc3ccc(O)c4ncccc34)o2)cc1	16.9%
Nc1ccc(-c2nnc(SCc3ccc(O)c4ncccc34)n2-c2ccccc2)cc1	45.2%
CC(C)N=C(N/C(N)=N/c1nc2ccccc2s1)NC(C)C	63.7%
CN1CCN(Cc2ccc(NC(=O)c3cncc(C#Cc4cnc5ccc(NC6CCOCC6)nn45)c3)cc2C(F)(F)F)CC1	7.41% (active)
COc1cc(/C=C/C(=O)c2ccc(NC(=O)CSc3nnc(-c4ccc5nc(-c6ccccc6)[nH]c5c4)o3)cc2)cc(OC)c1OC	100%
CC(=O)c1ccc(NC(=O)COc2ccc(C3SCC(=O)N3c3ccc(Br)cc3)cc2)cc1 (stereo not drawn)	92.6%
COc1ccc(Cn2cc3c(c2-c2ccccc2)CCCc2cnoc2-3)cc1	29.8%
O=C(CSc1ccc(-c2nc3ccccc3[nH]2)cn1)N1CCN(c2ccccc2F)CC1	29%
